Results reported in PubChem BioAssay (Tox21).
Results filed as inconclusive are left out. A call without a number means that no potency is given here. Unmarked numbers belong to inactive results. Active and inactive are the calls of the source. Calls follow the shape of the dose curve; as a rule, active = well fitted cell-killing curve with a large enough effect in the repeat runs; inconclusive = weak or mixed curves; inactive = flat fitted curve, though single readings scatter.
Potency is read from the fitted curve at half-maximal effect.

Assay: qHTS RealTime-Glo MT Cell Viability Assay in HepG2 cells - 8 hour (AID 1224873); also: nearly all actives have a fitted effect of over 55% in size
Details: RealTime-Glo luminescence; series mostly up to 76.8 µM
From the text: National Center for Advancing Translational Sciences [NCATS]
NIH Chemical Genomics Center [NCGC]
U.S. Environmental Protection Agency [EPA]
National Institutes of Environmental Health Sciences [NIEHS]
National Toxicology Program [NTP]
U.S. Food and Drug Administration [FDA]
Measure of cell viability is critical in the cell-base assay. Analysis of cell viability is necessary for the characterization of cell responses to cytotoxic drugs and environmental stress. A RealTime-Glo MT Cell Viability Assay to monitor cell viability in real time of continues cell culture during 40 hours of compound treatment was used to screen Tox21 10K library compounds in HepG2 cells. The RealTime-Glo MT Cell Viability Assay is a nonlytic, homogeneous, bioluminescent method to measure cell viability in real time using a simple, plate-based method. The assay involves adding NanoLuc luciferase and a cell-permeant prosubstrate to cells in culture. Viable cells reduce the proprietary prosubstrate to generate a substrate for NanoLuc luciferase. This substrate diffuses from cells into the surrounding culture medium, where it is rapidly used by the NanoLuc Enzyme to produce a luminescent signal. The signal correlates with the number of viable cells, making the assay well suited for cytotoxicity studies.
Tox21 Assay Protocol Summary:
The mixture of HepG2 cell suspension and reagents were dispensed at 600cells/6 ul/well in 1536-well tissue culture treated black solid bottom plates using a Multidrop dispenser. After the assay plates were incubated at a 37 C/5% CO2 incubator for 5 hours, 23 nL of compounds dissolved in DMSO, positive and negative controls was transferred to the assay plate by a pintool work station. The plates were incubated at 37 C for 40 hours. The luminescence intensity were measured at 0h, 8h, 16h, 24h, 32h and 40h time points using ViewLux plate reader during compound treatment.
With `CCC(=O)OC(=O)CC` the Potency was “inactive”.
For `O=S(=O)(O)c1ccccc1/C=C/c1ccc(-c2ccc(/C=C/c3ccccc3S(=O)(=O)O)cc2)cc1`, the Potency was “inactive”.
In the case of `COc1cccc(OC)c1C(=O)O`, the Potency is reported as “inactive”.
In the case of `C=CCCC(=O)/C=C/C1C(C)=CCCC1(C)C` (stereo not given), the Potency is reported as “inactive”.
With `ClCCl` the Potency was “inactive”.
In the case of `Cc1c(N)cccc1C(F)(F)F`, the Potency is reported as “inactive”.
For `CCCC1CCC(=O)CC1`, the Potency was “inactive”.
In the case of `O=[N+]([O-])c1cccc(C(F)(F)F)c1`, the Potency is reported as “inactive”.
In the case of `S=C([S-])NCCNC(=S)[S-].S=C([S-])NCCNC(=S)[S-].[Mn+2].[Zn+2]`, the Potency is reported as “inactive”.
With `CC(C)=CCNc1ncnc2c1ncn2[C@@H]1O[C@H](CO)[C@@H](O)[C@H]1O` the Potency was “inactive”.
In the case of `Cc1ccc(-c2ccccc2)cc1`, the Potency is reported as “inactive”.
In the case of `CCCCCCOC(=O)C(C)CC` (stereo not given), the Potency is reported as “inactive”.
For `CC(=O)OCC=C(C)C`, the Potency was “inactive”.
With `C[Si](Cl)(c1ccccc1)c1ccccc1` the Potency was “inactive”.
In the case of `CC[N+](CC)(CC)CCOC(=O)C(C1CCCC1)C1CCCC1`, the Potency is reported as “inactive”.
With `c1ccc(SSc2ccccc2)cc1` the Potency was “inactive”.
With `c1ccc(C(O[C@@H]2CCCN(CCc3ccc4c(c3)OCO4)C2)c2ccccc2)cc1` the Potency was “inactive”.
For `CC1(C)CCC[C@]2(C)[C@H]3CC(=O)O[C@]3(C)CC[C@@H]12`, the Potency was “inactive”.
With `C#C[C@]1(OC(C)=O)CC[C@H]2[C@@H]3CCC4=C[C@@H](OC(C)=O)CC[C@@H]4[C@H]3CC[C@@]21C` the Potency was “inactive”.
With `Clc1sc(Cl)c(Cl)c1Cl` the Potency was “inactive”.
In the case of `CCN(CC)C(=O)c1cc(S(=O)(=O)Cc2ccccc2)c(N2CCC(c3ccccc3)CC2)cc1N(CC)CCN(C)C`, the Potency is reported as 17.2 µM (active).
In the case of `O=C(O)[C@H](O)[C@@H](O)[C@H](O[C@@H]1O[C@H](CO)[C@H](O)[C@H](O)[C@H]1O)[C@H](O)CO`, the Potency is reported as “inactive”.
With `CNc1ccc([N+](=O)[O-])cc1` the Potency was “inactive”.
With `Cc1cc(-c2ccc(N=Nc3cc(S(=O)(=O)O)c4ccccc4c3N)c(C)c2)ccc1N=Nc1cc(S(=O)(=O)O)c2ccccc2c1N` the Potency was “inactive”.
In the case of `CCc1oc2ccccc2c1C(=O)c1cc(I)c(O)c(I)c1`, the Potency is reported as “inactive”.
For `COC(=O)c1ccccc1C`, the Potency was “inactive”.
Compound `CC(C)(C)CC(C)(C)c1ccc(Nc2ccc(C(C)(C)CC(C)(C)C)cc2)cc1` has a viability change, negative = cytotoxic of 4.91% [at 6.97 µM].
For `C[C@H]1NCc2cc(-c3ccc4c(=O)c(C(=O)O)cn(C5CC5)c4c3OC(F)F)ccc21`, the viability change, negative = cytotoxic was -17% [at 15.8 µM].
For `CCCCCCCCCCCC(=O)OCC(C)OC(=O)CCCCC(=O)O` (stereo not given), the Potency was “inactive”.
With `Cc1nc2n(c(=O)c1CCN1CCC(c3noc4cc(F)ccc34)CC1)CCCC2` the Potency was “inactive”.
With `CCN1C(=O)c2ccccc2C1Nc1ccc(OCCN2CCCCC2)cc1` (stereo not given) the Potency was “inactive”.
With `C/C=C/C=C/COC(=O)C(C)C` the Potency was “inactive”.
For `CCC(CC)C(C)CCOC(C)=O` (stereo not given), the Potency was “inactive”.
For `CC1(C)CC(O)CC(C)(C)N1`, the Potency was “inactive”.
In the case of `Nc1ccc(NCCO)c([N+](=O)[O-])c1`, the Potency is reported as “inactive”.
With `C=Cc1ccccc1C=C` the Potency was “inactive”.
With `S=c1nccc[nH]1` the Potency was “inactive”.
In the case of `O=C1CCCCCCCCCCCCCCCO1`, the Potency is reported as “inactive”.
For `O=C(O)c1ccc2cc(C(=O)O)ccc2c1`, the Potency was “inactive”.
With `COC(=O)c1ccccc1OC` the Potency was “inactive”.
